Test results from the supplement of paper PMC3334620.
The full ranking holds about 33,000 sequences; the median of “E-score (-0.5 to 0.5)” is about -0.012, and the highest 2% start at about 0.27. Many of the other results were omitted from the sample, so the highest values are more common in it than they were.

Each sequence was assayed against T1, Vhr1 (UniProt P40522) (assay: PBM E-score (8-mer binding enrichment) (E-score (-0.5 to 0.5)); higher = stronger / more preferred TF binding). Details: protein concentration: 200 nM; construct: GST-full length.
T1 sequence: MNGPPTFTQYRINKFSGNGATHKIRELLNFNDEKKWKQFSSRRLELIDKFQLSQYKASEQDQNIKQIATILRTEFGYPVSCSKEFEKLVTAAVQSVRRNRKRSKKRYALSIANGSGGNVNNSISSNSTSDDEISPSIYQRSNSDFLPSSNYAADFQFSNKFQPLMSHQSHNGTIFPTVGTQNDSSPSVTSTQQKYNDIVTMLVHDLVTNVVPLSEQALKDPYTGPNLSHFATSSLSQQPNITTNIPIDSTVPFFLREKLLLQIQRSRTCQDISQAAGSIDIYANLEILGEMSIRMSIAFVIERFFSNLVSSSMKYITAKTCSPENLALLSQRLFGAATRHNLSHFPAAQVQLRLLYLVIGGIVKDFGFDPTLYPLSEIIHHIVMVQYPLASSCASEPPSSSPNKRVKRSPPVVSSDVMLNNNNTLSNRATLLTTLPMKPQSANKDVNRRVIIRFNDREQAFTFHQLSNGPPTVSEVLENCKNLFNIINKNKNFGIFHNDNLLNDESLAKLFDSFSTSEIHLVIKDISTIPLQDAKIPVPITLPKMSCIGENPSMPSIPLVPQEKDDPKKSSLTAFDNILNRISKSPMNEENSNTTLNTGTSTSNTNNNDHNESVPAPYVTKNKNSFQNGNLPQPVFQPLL
In short: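 For each ungapped eight-base word taken together with its reverse complement, the Universal PBM Analysis Suite assigned an E-score. Binding data came from GST-tagged yeast transcription factors, applied at about 100-200 nM, on universal all-10-mer Agilent arrays made double-stranded by primer extension. Fluorescent anti-GST marked bound protein, and scans were normalised with masliner.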

Sequence	PBM E-score
ATGGAGTA	0.185
ATAAAACA	-0.125
AGTCGCAC	0.296
CTGATTTC	-0.00794
ATGACTCG	0.457
ATCCCCAC	0.122
GACCCAGA	0.0388
GCGAGACC	-0.049
ACCAGTCC	-0.0311
ACGTCACC	-0.0531
ACAGTTAA	0.0518
CGTCGGCA	0.044
TACCAAGA	0.0906
ACAATCAC	0.275
GCCACACC	0.134
ATGCTAAG	-0.0834
ACCAACAA	0.359
GACTCCTA	0.384
AAGCTTCC	-0.37
GCCCGCCA	0.13
GATCAACA	-0.0766
ACATGTGA	0.0459
ATCAATCA	0.248
GTCCAGCA	-0.0682
TGAGTCCA	0.3

Sequence	PBM E-score
CGTTTTTC	-0.141
ACTGATTG	-0.00926
AAAGGCGC	-0.0831
CTGAACCA	0.245
ATGAGTCG	0.462
CAAGACTA	-0.0514
AATCAAGG	0.0679
GGTAGTCA	0.427
ACCATAGT	0.0959
ACCCAGGC	0.302
GTATCATA	0.288
CGACAATA	0.0881
ACACAGCA	0.286
GGTGATGA	0.233
AATGACGA	-0.0492
ACGACCTA	0.143
GACGACGC	-0.049
ACGACTTC	0.0846
CAACAACA	0.234
AGATGGGC	-0.0228
CGTCAACG	-0.0358
GAGTGTTA	0.00822
CCTGACGC	-0.197
ATGAATCA	0.423
CCTCACAC	-0.0104

Sequence	PBM E-score
GCTGAGCA	0.149
CGTCGGCC	-0.143
GGGATGAA	-0.00977
AGCCATGC	0.128
CGACTCTA	0.225
ACCCACTC	0.282
ATGATATC	0.0491
ACTATGTG	0.292
AGGACTGG	0.113
GAGTACCA	0.172
CCCACCCG	0.382
CCGAGTCG	0.336
ACTAGTCA	0.292
AATGATGC	0.0924
ACTATAGC	0.00988
TGACAGCA	0.127
ATGGCTTC	0.00791
CCTGTGGA	-0.166
GAGTATGA	0.228
ATGTGTTA	0.195
CACTGCCG	0.173
CAACTCAG	0.0745
GAGGCGGC	0.0803
CGACTACG	0.188
AAGAAACA	-0.161

Sequence	PBM E-score
AACTCCTC	-0.268
AGAGTCAT	0.45
CTCCGGAC	0.0766
CTGGGTAC	0.196
ACCCGCGT	0.00191
ATGTGCGC	-0.0331
TACGTTGA	0.0682
CTGGAGTA	-0.0097
AAGCGATT	-0.0711
ACGTCCAG	-0.147
CCGCATGA	0.146
ATGTGTCC	0.157
CCCATGGA	0.0783
ACAATATA	0.221
CAAACAGG	0.0517
AGTGGTGC	-0.0378
CTAGTATA	0.0509
AAGTGTGT	0.0443
CACAATGG	0.176
ACTACTCA	0.238
GGTGGGGA	0.378
AGAACCAA	-0.0911
AACTACTA	0.078
ACGACCCT	-0.139
GTCACCCA	0.311

Sequence	PBM E-score
ATGGTCGA	-0.0168
ACACACCA	0.282
ATATTATA	0.058
GGACTATA	0.0737
CCATATGA	0.176
AACAGACA	0.285
TGTACACA	0.0228
CCATTGGG	-0.18
ATTGTTCC	0.127
GACTAACA	0.354
ACTTAGAC	-0.127
AGGCTGGC	0.00081
AACACACG	0.00318
CATGGTTA	0.215
ATGAACCG	0.0189
CCGCGCGC	0.258
AAGAGGAT	-0.0743
CCCGATGA	0.273
ACTCATGA	0.369
GCCACCAC	-0.0307
AATGCGCG	0.193
GCGAAACC	-0.0227
GGCGAAGA	-0.152
ACACCTGC	0.0726
CCGACTCG	0.238

Sequence	PBM E-score
ACGATGCT	0.0556
CACGCAGG	-0.0242
ATGACCCC	0.211
CCCGACTC	0.426
AGTTTGAT	0.0522
CTCATATC	0.203
GTCACACA	0.303
ATTATTGA	0.036
AGTAGTGA	0.106
CGAAGTCA	0.203
CTTAAGCC	-0.234
GGTGACTA	0.44
ACTCACGA	0.243
AATGACTG	0.271
GAGGAAGC	-0.151
ATACTGTG	0.0981
AGTCGGCC	0.278
ACATAGAT	-0.0848
ACCCAGGT	0.0206
ACGCAGTC	0.169
AGACTACA	0.17
AAGTCGGC	-0.177
TCTCACAA	0.0793
AAAGTCAT	0.256
AGTCCCCG	0.0704

Sequence	PBM E-score
AGTGACAA	0.0325
AAGTGACA	0.0587
CTAAAGAG	-0.0856
AGAATCAT	0.323
CAAAATCC	0.096
GCTAGTCA	0.284
GCAGAACA	0.091
ATGGGCTC	0.272
CGCACCAA	0.143
AGCCATGG	0.281
CTTCATTC	-0.0777
CTCACTGC	-0.102
ATTCAGGG	0.108
CATGTCTA	0.0965
TCAGTCAA	0.114
TGCCACAA	0.0692
TCACCCCA	0.305
ACTATGAA	0.0955
AGTAGTTA	0.0583
CCCATGAA	0.0105
GTCCATCA	-0.104
GTTCATTA	-0.0167
